# Records with an inconclusive call do not appear. A call without a number means that no potency is given here. Active and inactive are the calls of the source. The call rests on the fitted dose curve.
# Molecular target: Beta-2 adrenergic receptor (Homo sapiens) (UniProt P07550)
# Assay: Adrenergic beta2 receptor (ADRB2) small molecule agonists, cell-based qHTS assay (AID 1963593);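 further: CHO cells stably overexpressing human ADRB2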
# How it was run: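 CHO cells stably over-expressing ADRB2 were plated overnight at 37C, then dosed with compounds plus a stimulation mix containing 100uM IBMX and 25uM Ro-20-1724 for 0.5hr at room temperature. cAMP was measured by HTRF competition, 1hr.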
# Sequence of Beta-2 adrenergic receptor (Homo sapiens) (P07550 whole entry, looked up): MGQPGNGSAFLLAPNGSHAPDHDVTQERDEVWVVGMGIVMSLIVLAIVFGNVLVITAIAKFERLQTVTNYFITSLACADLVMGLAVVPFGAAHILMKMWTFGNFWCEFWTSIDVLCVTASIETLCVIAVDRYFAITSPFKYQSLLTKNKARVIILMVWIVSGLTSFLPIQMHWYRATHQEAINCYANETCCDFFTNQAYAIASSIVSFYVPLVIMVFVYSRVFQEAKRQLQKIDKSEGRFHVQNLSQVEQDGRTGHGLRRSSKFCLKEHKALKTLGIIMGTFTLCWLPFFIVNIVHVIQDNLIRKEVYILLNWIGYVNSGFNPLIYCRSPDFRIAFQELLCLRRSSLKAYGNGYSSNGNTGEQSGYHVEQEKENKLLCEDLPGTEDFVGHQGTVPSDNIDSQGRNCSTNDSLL
row,SMILES,Potency
1,CC(C)OS(C)(=O)=O,inactive
2,OCCOc1ccccc1,inactive
3,c1ccc(C2CO2)cc1 (stereo not drawn),inactive
4,c1ccc(N2CCNCC2)cc1,inactive
5,CCCCN=C=O,inactive
6,C=CCN=C=S,inactive
7,Nc1ccc([As](=O)(O)O)cc1,inactive
8,Cc1cnc(C2=NC(C)(C(C)C)C(=O)N2)c(C(=O)O)c1 (stereo not drawn),inactive
9,N#CCCCCC#N,inactive
10,O=c1ccc(=O)[nH][nH]1,inactive
11,CN(C)c1ccccc1,inactive
12,CC1COC2(c3ccccc3Cl)c3cc(Cl)ccc3NC(=O)CN12 (stereo not drawn),inactive
13,CC(=O)C(Cl)Cl,inactive
14,CCN(CC)C1CCCCC1,inactive
15,COc1c(C(C)(C)C)cc([N+](=O)[O-])c(C)c1[N+](=O)[O-],inactive
16,Cl/C=C\C[N+]12CN3CN(CN(C3)C1)C2,inactive
17,[N-]=[N+]=[N-],inactive
18,CC1(C)C(C=C(Cl)Cl)C1C(=O)OC(C#N)c1cccc(Oc2ccccc2)c1 (stereo not drawn),inactive
19,CCCC(C)(COC(N)=O)COC(=O)NC(C)C (stereo not drawn),inactive
20,COC(=O)c1c(C(F)F)nc(C(F)(F)F)c(C2=NCCS2)c1CC(C)C,inactive
21,CC(C)(OOC(C)(C)c1ccccc1)c1ccccc1,inactive
22,O=[N+]([O-])CCO,inactive
23,Nc1ccc(Br)cc1,inactive
24,O=C(Cc1ccccc1)c1ccccc1,inactive

row,SMILES,Potency
1,O=c1[nH]c(=O)[nH]c(=O)[nH]1,inactive
2,CCCC(C)(COC(N)=O)COC(N)=O,inactive
3,CC(C)NC(C)C,inactive
4,O=[N+]([O-])c1ccc([As](=O)(O)O)cc1,inactive
5,Cc1ccccc1[N+](=O)[O-],inactive
6,Nc1ncc([N+](=O)[O-])s1,inactive
7,C=CCOCC1CO1 (stereo not drawn),inactive
8,BrCc1ccc(Br)cc1,inactive
9,COS(=O)(=O)OC,inactive
10,Nn1cnnc1,inactive
11,COc1nc(NC(C)C)nc(NC(C)C)n1,inactive
12,[CH3][Sn]([Cl])([Cl])[Cl],inactive
13,O=C(O)c1cc(Cl)ccc1Cl,inactive
14,Clc1nc(Cl)nc(Nc2ccccc2Cl)n1,inactive
15,CC(C)(C)OOC(C)(C)C,inactive
16,C=C(C)[C@@H]1CC=C(C=O)CC1,inactive
17,O=NN1CCCC1,inactive
18,OCC(Cl)CCl (stereo not drawn),inactive
19,ClC(Cl)(Cl)c1ccccc1,inactive
20,O=C(O)C(F)(F)C(F)(F)C(F)(F)C(F)(F)C(F)(F)C(F)(F)F,inactive
21,CCCC1CCCCN1 (stereo not drawn),inactive
22,CCCCC(CC)CO[N+](=O)[O-] (stereo not drawn),inactive
23,Nc1ccncc1,inactive
24,O=C(O)C(Br)Br,inactive
